# Measurements taken from article PMC7862700, “An all-to-all approach to the identification of sequence-specific readers for epigenetic DNA modifications on cytosine”.
# What was measured:
# Experiment in all cases: DAPPL (digital affinity profiling via proximity ligation, sequencing); 10 mM Tris-HCl pH 7.5, 50 mM NaCl, 1 mM DTT, 4% glycerol, room temperature, 30 min; GST-TFs on glutathione beads, 16-mer random dsDNA library, 0.1% formaldehyde crosslink after washing; high values mean tight binding
# FLI1 = molecular target: T1, FLI1 (Homo sapiens, UniProt Q01543 1-452); conditions: protein: recombinant; tags: N-terminal GST; dsDNA, one strand shown
# T1 sequence: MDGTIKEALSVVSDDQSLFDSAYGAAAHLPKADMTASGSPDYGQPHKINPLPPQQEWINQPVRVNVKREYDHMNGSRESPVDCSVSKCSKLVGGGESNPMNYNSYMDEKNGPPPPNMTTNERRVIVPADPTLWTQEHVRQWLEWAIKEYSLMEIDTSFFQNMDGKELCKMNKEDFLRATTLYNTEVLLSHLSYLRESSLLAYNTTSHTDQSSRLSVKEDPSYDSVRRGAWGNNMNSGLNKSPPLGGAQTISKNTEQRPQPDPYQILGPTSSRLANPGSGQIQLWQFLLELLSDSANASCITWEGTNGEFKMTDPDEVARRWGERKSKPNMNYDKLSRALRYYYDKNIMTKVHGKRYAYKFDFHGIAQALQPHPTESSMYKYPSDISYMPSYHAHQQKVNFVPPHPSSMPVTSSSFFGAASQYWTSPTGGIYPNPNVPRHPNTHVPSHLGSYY
# In short: (§1)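 Pools of DNA-barcoded human transcription factors, expressed in yeast as GST fusions on glutathione beads and combined with a tag-only sample, were incubated with 200 nmole of a 16-mer random double-stranded DNA library. Incubation took 30 min at room temperature in Tris/NaCl/DTT/glycerol buffer and was followed by washing, 0.1% formaldehyde crosslinking, proximity ligation (BsaI/T4 ligase, 1 h, 37 °C), PCR amplification and sequencing on an Illumina NextSeq500. Binding signal is the ratio of a hexamer's read frequency for a factor to its frequency for the tag-only sample.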
# ELK1 = molecular target: T2, ELK1 (Homo sapiens, UniProt P19419 1-428); conditions: protein: recombinant; tags: N-terminal GST; dsDNA, one strand shown
# T2 sequence: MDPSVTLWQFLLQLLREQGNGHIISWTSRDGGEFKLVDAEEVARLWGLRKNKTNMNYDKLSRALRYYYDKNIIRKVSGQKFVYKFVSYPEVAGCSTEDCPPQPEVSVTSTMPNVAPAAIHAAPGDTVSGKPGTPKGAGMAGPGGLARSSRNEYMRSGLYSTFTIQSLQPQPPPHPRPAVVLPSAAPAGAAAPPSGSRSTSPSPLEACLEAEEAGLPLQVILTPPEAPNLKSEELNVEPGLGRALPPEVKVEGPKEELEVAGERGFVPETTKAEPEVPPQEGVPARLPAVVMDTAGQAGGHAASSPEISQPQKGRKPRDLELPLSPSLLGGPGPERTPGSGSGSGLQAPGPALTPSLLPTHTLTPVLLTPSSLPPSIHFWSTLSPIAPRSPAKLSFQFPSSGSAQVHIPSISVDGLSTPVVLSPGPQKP
# In short: as §1
# GABPA = molecular target: T3, GABPA (Homo sapiens, UniProt Q06546 1-454); conditions: protein: recombinant; tags: N-terminal GST; dsDNA, one strand shown
# T3 sequence: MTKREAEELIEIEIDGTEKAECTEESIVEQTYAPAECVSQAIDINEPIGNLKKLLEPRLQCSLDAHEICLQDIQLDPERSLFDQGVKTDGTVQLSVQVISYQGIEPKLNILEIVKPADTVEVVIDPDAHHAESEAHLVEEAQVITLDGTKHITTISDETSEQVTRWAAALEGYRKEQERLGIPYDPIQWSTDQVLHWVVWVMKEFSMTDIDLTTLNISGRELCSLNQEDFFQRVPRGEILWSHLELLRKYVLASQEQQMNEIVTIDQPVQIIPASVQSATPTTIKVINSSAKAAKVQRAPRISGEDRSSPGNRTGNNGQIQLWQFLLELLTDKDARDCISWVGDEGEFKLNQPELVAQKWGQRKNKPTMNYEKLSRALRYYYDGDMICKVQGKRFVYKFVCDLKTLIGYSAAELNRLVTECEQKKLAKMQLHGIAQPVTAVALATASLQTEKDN
# In short: as §1
# ERG = molecular target: T4, ERG (Homo sapiens, UniProt P11308 1-479); conditions: protein: recombinant; tags: N-terminal GST; dsDNA, one strand shown
# T4 sequence: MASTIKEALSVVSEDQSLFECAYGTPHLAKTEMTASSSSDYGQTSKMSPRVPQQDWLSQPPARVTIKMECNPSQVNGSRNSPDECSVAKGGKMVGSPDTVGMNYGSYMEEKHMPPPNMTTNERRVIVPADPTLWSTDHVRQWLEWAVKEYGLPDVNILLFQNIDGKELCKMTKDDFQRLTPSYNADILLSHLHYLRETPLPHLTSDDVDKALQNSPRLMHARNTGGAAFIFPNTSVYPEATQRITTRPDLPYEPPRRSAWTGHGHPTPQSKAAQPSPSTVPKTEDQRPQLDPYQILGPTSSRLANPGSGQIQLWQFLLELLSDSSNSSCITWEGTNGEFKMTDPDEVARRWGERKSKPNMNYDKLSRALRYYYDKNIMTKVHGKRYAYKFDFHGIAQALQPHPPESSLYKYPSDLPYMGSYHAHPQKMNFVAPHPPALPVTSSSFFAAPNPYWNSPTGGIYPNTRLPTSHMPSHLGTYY
# In short: as §1
# ELF1 = ELF1 (Homo sapiens, UniProt P32519 1-619); conditions: protein: recombinant; tags: N-terminal GST; dsDNA, one strand shown
# In short: as §1
# EHF = molecular target: T5, EHF (Homo sapiens, UniProt Q9NZC4 1-300); conditions: protein: recombinant; tags: N-terminal GST; dsDNA, one strand shown
# T5 sequence: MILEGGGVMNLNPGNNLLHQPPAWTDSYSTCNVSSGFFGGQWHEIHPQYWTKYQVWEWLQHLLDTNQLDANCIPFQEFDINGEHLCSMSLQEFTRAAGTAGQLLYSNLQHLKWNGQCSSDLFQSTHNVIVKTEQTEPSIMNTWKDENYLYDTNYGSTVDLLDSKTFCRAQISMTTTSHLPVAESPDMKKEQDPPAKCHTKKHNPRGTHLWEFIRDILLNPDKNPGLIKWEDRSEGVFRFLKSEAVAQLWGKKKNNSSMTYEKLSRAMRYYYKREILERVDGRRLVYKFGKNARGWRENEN
# In short: as §1
# SPI1 = SPI1 (Homo sapiens, UniProt P17947 1-270); conditions: protein: recombinant; tags: N-terminal GST; dsDNA, one strand shown
# In short: as §1
# SPIB = SPIB (Homo sapiens, UniProt Q01892 1-262); conditions: protein: recombinant; tags: N-terminal GST; dsDNA, one strand shown
# In short: as §1
# ELK3 = molecular target: T6, ELK3 (Homo sapiens, UniProt P41970 1-407); conditions: protein: recombinant; tags: N-terminal GST; dsDNA, one strand shown
# T6 sequence: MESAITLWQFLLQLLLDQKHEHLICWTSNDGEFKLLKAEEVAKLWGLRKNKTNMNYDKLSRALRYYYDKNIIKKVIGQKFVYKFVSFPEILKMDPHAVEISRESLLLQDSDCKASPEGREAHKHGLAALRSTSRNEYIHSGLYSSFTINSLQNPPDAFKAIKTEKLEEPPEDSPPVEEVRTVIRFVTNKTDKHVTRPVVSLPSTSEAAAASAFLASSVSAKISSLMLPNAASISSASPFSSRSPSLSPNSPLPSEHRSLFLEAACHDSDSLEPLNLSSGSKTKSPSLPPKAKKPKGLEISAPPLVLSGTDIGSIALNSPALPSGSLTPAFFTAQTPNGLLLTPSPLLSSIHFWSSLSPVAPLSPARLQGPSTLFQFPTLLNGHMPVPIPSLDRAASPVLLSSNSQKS
# In short: as §1
# FEV = molecular target: T7, FEV (Homo sapiens, UniProt Q99581 1-238); conditions: protein: recombinant; tags: N-terminal GST; dsDNA, one strand shown
# T7 sequence: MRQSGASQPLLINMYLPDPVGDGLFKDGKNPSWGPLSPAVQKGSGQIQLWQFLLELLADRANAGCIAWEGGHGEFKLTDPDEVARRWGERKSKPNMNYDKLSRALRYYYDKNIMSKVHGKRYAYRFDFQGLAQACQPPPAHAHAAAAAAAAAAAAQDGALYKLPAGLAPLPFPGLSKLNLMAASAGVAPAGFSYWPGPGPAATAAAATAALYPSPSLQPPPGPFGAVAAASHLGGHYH
# In short: as §1
# ETV5 = ETV5 (Homo sapiens, UniProt P41161 1-510); conditions: protein: recombinant; tags: N-terminal GST; dsDNA, one strand shown
# In short: as §1
# HSF1 = HSF1 (Homo sapiens, UniProt Q00613 1-529); conditions: protein: recombinant; tags: N-terminal GST; chain copies: 3; dsDNA, one strand shown
# In short: as §1
# SPIC = molecular target: T8, SPIC (Homo sapiens, UniProt Q8N5J4 1-248); conditions: protein: recombinant; tags: N-terminal GST; dsDNA, one strand shown
# T8 sequence: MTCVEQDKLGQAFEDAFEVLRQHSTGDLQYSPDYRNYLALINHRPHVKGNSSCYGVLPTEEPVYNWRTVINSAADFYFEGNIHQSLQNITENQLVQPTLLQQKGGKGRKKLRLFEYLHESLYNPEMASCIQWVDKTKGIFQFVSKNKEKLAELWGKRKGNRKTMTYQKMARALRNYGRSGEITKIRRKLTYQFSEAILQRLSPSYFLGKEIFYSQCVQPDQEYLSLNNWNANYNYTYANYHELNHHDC
# In short: as §1
# ELF4 = ELF4 (Homo sapiens, UniProt Q99607 1-663); conditions: protein: recombinant; tags: N-terminal GST; dsDNA, one strand shown
# In short: as §1
# ELK4 = molecular target: T9, ELK4 (Homo sapiens, UniProt P28324-2 1-405); conditions: protein: recombinant; tags: N-terminal GST; dsDNA, one strand shown
# T9 sequence: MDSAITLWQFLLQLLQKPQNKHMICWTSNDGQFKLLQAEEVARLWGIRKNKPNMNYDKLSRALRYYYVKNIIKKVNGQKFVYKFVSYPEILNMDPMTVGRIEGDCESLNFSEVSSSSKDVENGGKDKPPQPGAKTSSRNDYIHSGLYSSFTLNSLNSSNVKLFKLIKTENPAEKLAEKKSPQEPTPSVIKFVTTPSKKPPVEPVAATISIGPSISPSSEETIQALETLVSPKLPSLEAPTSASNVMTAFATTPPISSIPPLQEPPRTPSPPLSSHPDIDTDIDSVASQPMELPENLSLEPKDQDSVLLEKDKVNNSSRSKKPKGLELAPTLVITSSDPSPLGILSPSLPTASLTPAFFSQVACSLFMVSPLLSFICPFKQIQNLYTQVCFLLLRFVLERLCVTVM
# In short: as §1
# ETV2 = molecular target: T10, ETV2 (Homo sapiens, UniProt O00321 1-342); conditions: protein: recombinant; tags: N-terminal GST; dsDNA, one strand shown
# T10 sequence: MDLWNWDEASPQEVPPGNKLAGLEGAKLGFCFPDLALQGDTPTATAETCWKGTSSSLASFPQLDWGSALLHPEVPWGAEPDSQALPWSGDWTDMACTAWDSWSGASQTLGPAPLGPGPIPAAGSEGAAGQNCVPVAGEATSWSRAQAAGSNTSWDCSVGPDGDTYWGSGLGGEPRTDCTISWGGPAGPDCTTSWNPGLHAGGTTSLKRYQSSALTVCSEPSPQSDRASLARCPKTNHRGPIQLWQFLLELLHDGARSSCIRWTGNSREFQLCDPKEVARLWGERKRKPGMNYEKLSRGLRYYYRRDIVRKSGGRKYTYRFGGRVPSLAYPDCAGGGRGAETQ
# In short: as §1
# ELF3 = molecular target: T11, ELF3 (Homo sapiens, UniProt P78545 1-371); conditions: protein: recombinant; tags: N-terminal GST; dsDNA, one strand shown
# T11 sequence: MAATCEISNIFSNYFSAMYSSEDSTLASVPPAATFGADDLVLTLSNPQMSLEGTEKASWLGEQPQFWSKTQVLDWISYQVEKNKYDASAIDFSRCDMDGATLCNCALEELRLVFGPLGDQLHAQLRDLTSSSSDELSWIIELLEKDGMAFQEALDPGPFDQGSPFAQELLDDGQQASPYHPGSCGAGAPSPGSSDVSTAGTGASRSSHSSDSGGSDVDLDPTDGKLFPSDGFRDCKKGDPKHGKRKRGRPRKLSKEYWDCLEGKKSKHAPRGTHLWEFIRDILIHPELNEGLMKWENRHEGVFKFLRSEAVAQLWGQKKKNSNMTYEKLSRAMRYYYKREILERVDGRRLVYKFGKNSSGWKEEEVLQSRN
# In short: as §1
# CRX = CRX (Homo sapiens, UniProt O43186 1-299); conditions: protein: recombinant; tags: N-terminal GST; dsDNA, one strand shown
# In short: as §1
# ETV1 = ETV1 (Homo sapiens, UniProt P50549 1-477); conditions: protein: recombinant; tags: N-terminal GST; dsDNA, one strand shown
# In short: as §1
# Sequence of HSF1 (Q00613 whole entry): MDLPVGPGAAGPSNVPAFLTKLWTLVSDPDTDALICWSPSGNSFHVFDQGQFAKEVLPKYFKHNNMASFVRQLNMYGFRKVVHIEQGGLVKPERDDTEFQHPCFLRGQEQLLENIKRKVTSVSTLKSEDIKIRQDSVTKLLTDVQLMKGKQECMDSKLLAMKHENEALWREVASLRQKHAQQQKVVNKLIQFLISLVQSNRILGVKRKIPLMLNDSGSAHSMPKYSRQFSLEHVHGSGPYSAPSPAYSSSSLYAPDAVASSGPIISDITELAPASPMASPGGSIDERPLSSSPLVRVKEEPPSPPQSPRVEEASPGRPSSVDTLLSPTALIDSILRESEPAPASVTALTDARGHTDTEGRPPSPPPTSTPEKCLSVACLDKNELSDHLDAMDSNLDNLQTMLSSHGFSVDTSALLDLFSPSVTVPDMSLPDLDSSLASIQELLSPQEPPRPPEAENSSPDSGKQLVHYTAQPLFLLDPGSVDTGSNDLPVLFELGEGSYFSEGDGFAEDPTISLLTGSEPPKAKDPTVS
# Sequence of ELF4 (Q99607 whole entry): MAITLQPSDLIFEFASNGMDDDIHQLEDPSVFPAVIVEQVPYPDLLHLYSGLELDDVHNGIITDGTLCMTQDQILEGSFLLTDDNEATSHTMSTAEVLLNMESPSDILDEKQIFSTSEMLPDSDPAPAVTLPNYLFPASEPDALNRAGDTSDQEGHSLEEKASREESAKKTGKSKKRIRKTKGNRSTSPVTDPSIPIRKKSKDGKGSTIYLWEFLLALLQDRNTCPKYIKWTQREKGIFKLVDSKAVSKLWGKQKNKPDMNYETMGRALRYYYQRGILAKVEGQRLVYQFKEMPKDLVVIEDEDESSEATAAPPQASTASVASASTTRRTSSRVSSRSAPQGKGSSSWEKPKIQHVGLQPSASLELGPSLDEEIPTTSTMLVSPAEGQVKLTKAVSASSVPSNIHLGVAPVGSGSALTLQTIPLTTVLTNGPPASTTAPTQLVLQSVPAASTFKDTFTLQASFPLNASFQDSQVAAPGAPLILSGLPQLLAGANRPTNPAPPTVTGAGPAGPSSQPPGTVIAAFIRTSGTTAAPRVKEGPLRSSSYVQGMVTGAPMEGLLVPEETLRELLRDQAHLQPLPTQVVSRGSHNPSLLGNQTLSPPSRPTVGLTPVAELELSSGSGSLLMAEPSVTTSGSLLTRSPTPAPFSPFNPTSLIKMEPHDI
# Sequence of ELF1 (P32519 whole entry): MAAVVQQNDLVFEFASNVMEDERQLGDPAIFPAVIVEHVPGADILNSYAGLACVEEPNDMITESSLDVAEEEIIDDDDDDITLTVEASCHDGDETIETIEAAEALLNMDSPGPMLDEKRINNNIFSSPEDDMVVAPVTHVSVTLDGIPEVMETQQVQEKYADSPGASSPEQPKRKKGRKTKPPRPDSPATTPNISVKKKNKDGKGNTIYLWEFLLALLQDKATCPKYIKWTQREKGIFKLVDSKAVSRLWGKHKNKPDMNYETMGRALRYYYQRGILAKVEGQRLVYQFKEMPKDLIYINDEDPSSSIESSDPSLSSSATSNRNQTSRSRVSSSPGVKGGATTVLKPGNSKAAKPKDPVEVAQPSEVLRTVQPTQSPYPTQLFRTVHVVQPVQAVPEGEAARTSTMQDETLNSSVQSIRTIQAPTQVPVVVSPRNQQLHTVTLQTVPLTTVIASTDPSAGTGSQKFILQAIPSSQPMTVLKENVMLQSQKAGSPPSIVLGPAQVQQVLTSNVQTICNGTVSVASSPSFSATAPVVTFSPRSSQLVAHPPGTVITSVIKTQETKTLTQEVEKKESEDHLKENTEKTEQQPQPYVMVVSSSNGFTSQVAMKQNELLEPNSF
# Sequence of ETV1 (P50549 whole entry): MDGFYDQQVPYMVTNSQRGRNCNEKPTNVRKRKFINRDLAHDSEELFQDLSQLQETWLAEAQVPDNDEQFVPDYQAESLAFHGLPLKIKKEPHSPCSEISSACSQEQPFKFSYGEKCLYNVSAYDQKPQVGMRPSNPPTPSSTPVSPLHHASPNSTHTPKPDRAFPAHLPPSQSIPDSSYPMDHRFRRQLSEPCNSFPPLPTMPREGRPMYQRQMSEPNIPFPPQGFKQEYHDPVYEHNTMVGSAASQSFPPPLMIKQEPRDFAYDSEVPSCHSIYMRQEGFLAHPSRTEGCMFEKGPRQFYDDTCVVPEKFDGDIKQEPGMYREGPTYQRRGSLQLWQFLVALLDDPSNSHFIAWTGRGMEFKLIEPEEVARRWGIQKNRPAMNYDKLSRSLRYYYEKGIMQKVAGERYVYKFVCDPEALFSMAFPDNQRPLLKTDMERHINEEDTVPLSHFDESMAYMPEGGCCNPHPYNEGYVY
# Sequence of CRX (O43186 whole entry): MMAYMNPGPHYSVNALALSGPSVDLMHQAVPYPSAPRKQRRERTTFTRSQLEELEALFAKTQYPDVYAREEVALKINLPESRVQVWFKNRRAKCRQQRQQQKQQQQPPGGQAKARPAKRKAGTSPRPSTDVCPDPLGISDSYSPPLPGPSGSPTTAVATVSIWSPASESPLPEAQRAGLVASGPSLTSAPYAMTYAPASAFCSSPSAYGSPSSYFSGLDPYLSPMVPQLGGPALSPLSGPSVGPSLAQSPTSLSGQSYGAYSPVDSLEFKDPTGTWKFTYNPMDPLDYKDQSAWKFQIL
# Sequence of SPIB (Q01892 whole entry): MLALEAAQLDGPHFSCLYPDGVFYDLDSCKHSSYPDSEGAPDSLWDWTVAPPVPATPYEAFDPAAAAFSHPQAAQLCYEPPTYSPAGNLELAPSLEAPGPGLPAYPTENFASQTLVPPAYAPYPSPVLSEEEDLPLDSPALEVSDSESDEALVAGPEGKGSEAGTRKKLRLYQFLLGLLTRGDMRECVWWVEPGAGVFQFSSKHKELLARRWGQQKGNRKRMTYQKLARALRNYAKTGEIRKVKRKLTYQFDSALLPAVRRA
# Sequence of ETV5 (P41161 whole entry): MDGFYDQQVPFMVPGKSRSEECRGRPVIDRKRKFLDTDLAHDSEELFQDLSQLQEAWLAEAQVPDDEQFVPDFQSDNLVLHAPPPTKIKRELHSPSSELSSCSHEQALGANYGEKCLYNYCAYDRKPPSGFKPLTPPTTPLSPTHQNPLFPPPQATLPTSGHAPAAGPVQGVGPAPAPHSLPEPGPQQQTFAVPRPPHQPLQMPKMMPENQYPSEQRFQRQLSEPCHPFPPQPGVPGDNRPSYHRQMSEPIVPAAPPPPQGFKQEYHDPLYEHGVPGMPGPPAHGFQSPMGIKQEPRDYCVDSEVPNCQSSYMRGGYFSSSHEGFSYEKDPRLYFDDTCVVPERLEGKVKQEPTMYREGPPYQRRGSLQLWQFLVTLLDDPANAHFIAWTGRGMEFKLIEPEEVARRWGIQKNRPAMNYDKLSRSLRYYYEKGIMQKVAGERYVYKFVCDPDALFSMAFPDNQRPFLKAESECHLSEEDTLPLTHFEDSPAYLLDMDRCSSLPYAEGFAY
sequence,measurement,setting,value
CTGACT,binding signal,FLI1,"1.25 fold enrichment (6-mer frequency, TF over GST control)"
same,binding signal,ELK1,"1.26 fold enrichment (6-mer frequency, TF over GST control)"
same,binding signal,GABPA,"1.29 fold enrichment (6-mer frequency, TF over GST control)"
same,binding signal,ERG,"1.22 fold enrichment (6-mer frequency, TF over GST control)"
same,binding signal,ELF1,"1.32 fold enrichment (6-mer frequency, TF over GST control)"
same,binding signal,EHF,"1.31 fold enrichment (6-mer frequency, TF over GST control)"
same,binding signal,SPI1,"1.27 fold enrichment (6-mer frequency, TF over GST control)"
same,binding signal,SPIB,"1.43 fold enrichment (6-mer frequency, TF over GST control)"
same,binding signal,ELK3,"1.26 fold enrichment (6-mer frequency, TF over GST control)"
same,binding signal,FEV,"1.32 fold enrichment (6-mer frequency, TF over GST control)"
same,binding signal,ETV5,"1.23 fold enrichment (6-mer frequency, TF over GST control)"
same,binding signal,HSF1,"1.05 fold enrichment (6-mer frequency, TF over GST control)"
same,binding signal,SPIC,"1.24 fold enrichment (6-mer frequency, TF over GST control)"
same,binding signal,ELF4,"1.37 fold enrichment (6-mer frequency, TF over GST control)"
same,binding signal,ELK4,"1.22 fold enrichment (6-mer frequency, TF over GST control)"
same,binding signal,ETV2,"1.48 fold enrichment (6-mer frequency, TF over GST control)"
same,binding signal,ELF3,"1.52 fold enrichment (6-mer frequency, TF over GST control)"
same,binding signal,CRX,"1.07 fold enrichment (6-mer frequency, TF over GST control)"
same,binding signal,ETV1,"1.4 fold enrichment (6-mer frequency, TF over GST control)"
